RXFP1 ag – agonists of human relaxin receptor RXFP1; HEK293T-RXFP1 cAMP TR-FRET, 30 min; response scale: percent of porcine relaxin response, buffer zero; Q9HBX9; actives 0.3% (n = 370,000); Potency, µM (top dose mostly 57.5 µM), inactives show at the top dose activation, usual class: activators; AID 2676; active = well fitted activation curve with a large enough effect; inconclusive = small, poorly fitted or top-dose-only effect; note: potency is the fitted concentration of half-maximal effect; % is set by controls: 0 for no effect and ±100 for the full control effect; nearly all actives have a fitted effect of over 60% in size
Target sequence (Q9HBX9 whole entry, looked up): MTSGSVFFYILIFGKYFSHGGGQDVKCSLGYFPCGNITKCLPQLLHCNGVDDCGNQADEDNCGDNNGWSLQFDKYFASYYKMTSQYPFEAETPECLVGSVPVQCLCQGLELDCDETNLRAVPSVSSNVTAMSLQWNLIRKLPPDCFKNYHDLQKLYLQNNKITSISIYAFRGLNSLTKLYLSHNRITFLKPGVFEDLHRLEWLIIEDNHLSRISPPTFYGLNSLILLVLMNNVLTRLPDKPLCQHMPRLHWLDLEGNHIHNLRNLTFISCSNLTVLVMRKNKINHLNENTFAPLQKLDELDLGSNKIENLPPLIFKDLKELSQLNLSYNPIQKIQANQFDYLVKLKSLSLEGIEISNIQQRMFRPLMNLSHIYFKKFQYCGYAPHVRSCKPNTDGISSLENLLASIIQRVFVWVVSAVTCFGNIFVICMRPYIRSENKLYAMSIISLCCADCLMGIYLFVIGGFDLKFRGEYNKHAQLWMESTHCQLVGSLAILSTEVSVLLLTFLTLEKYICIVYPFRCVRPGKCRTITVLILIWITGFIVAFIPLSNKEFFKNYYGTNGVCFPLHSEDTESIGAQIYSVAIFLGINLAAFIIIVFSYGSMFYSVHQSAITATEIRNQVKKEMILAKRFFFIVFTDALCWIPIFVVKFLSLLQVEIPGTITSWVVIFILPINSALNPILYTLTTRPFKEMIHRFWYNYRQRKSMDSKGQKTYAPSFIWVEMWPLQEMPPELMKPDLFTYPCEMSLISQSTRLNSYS
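Agonist response is measured as cAMP accumulation in an RXFP1-transfected HEK293T line under PDE4 inhibition. Values are scaled between buffer-only and 29 nM porcine relaxin, and EC50s come from standard Hill equation fits.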
gsp antagonist – antagonists of gsp mutant (McCune-Albright syndrome) | gsp-mutant cells, cAMP HTRF, 30 min | Potency, µM (titrated, usually from 76.9 µM), for the others: at the highest dose activity change, negative = inhibition, usual class: inhibitors | actives 0.4% (n = 340,000); calls by dose curve; cell line not stated here;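 note: intracellular cAMP measured with PDE inhibitor Ro 20-1724 present during compound exposure; potency is the fitted concentration of half-maximal effect; % is set by controls: 0 for no effect and ±100 for the full control effect; nearly all actives have a fitted effect of over 65% in size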
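Cells in G418 medium, seeded 16-24 h, 37C; buffer exchange to DPBS + 1 mM CaCl2, 0.5 mM MgCl2, 0.05% BSA; cpds in DMSO + […] (300 uM stock), 30 min 37C; HTRF cAMP detection.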
gsp ag – activates gsp, the McCune-Albright syndrome mutation | AID 624287 | actives 0.13% (n = 340,000) | Potency, µM (top dose mostly 76.9 µM), for the others: at the top dose activation (cAMP increase), most hits filed as activators | gsp mutant cells, cAMP HTRF, 30 min; active = well fitted activation curve with a large enough effect; inconclusive = small, poorly fitted or top-dose-only effect, or another doubt; inactive = no such curve, though single readings can be large or run the other way; cell line not stated here;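 note: phosphodiesterase inhibitor Ro 20-1724 added with compounds to block cAMP breakdown; potency is the fitted concentration of half-maximal effect; nearly all actives have a fitted effect of over 60% in size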
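Cells stably selected in G418 were plated at 2000/well, grown 16-24 hr, then given compounds in DMSO with the PDE inhibitor […] (300 uM solution added) for 30 min at 37C; cAMP was read by HTRF.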
RXFP1 antag – RXFP1 (human) relaxin receptor antagonism; Q9HBX9; HEK293-RXFP1, relaxin-stimulated cAMP HTRF, 30 min; active compounds read low; activity change, negative = inhibition, % at 57.5 µM; actives 0.59% (n = 350,000); AID 1259400;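 active = activity change of -60% or lower, but not beyond a set lower limit; inconclusive = change between -60% and -40%, or beyond the set limit; inactive = change above -40%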; note: % is set by controls: 0 for no effect and ±100 for the full control effect
* marks the source's active call; other numbers are inactive results; ? = inconclusive; nt = no result given; + = active, no number; ! = not confirmed by another sample; [ ] = dose if it differs, or a comment. An excerpt weighted towards active compounds, which were near 0.9% of everything screened.

SMILES | RXFP1 ag | gsp antagonist | gsp ag | RXFP1 antag
Cc1ccc(C)c(-n2cc(CNCCCn3cccn3)c(-c3ccccc3)n2)c1 | -0.8% | 0.7% | -32.0%[15.4 µM] | -21.4
COc1ccc2cc3c(nc2c1)OCC3 | 1.8% | -10.6% | 29.8% | 6.0
CCCn1c2ccccc2c2nnc(SCC(=O)Nc3cccc(C(C)=O)c3)nc21 | 13.4% | nt | nt | -19.8
Cc1cc(C(=O)COC(=O)c2ccc(O)cc2)c(C)n1-c1ccccc1F | 2.4% | 8.8% | 9.5%[15.4 µM] | -82.8*
Cc1cccc(C(=O)Nc2nnc(S(=O)(=O)N(C)Cc3ccc(Cl)cc3)s2)c1 | 12.7% | nt | nt | -7.8
Cc1cc(C)c2sc(N(CCCN(C)C)C(=O)c3ccc(S(=O)(=O)N(C)C4CCCCC4)cc3)nc2c1 | 0.2% | 11.1% | -2.1%[15.4 µM] | -84.4*
COCCn1c(=O)[nH]c2cc(C(=O)N3CCN(c4ccccc4OC)CC3)ccc2c1=O | -0.8% | 4.4% | 4.6% | -13.9
COc1ccc(N(C)C(=O)NCc2noc3ccc(C)cc23)c(OC)c1 | 2.1% | nt | nt | -6.6
Cc1cc(C)c2oc(C(=O)Nc3c(C(=O)c4ccc(F)cc4)oc4ccccc34)cc(=O)c2c1 | 1.8% | nt | nt | -0.2
Cc1ccc(-c2cn(-c3cccc(Cl)c3)c(S(=O)(=O)CC(=O)Nc3ccccc3F)n2)cc1 | 3.9% | nt | nt | -63.8*
Cc1c(Cl)cccc1NC(=O)CCS(=O)(=O)c1cccc2nsnc12 | 0.2% | nt | nt | nt
CCC(C(=O)Nc1ccsc1C(=O)OC)c1ccccc1 (centres undefined) | -0.2% | ? | 2.5%[15.4 µM] | -63.5*
CCc1ccc(NC(=O)CSc2nc(C)cs2)cc1 | nt | nt | 20.5% | 4.2
COc1ccc(CC(=O)NNS(=O)(=O)c2ccc([N+](=O)[O-])cc2)cc1OC | -0.7% | 6.9% | 1.3% | -84.0*
O=C1/C(=C2\C(=O)N(Cc3ccc(F)cc3)c3ccccc32)SC(=S)N1CCS(=O)(=O)O | 0.0% | -1.2% | -51.4% | -72.4*
CC(C)(C)CC(=O)OCC(=O)[C@@]1(O)CC[C@H]2[C@@H]3CCC4=CC(=O)C=C[C@]4(C)[C@H]3[C@@H](O)C[C@@]21C | nt | nt | nt | -19.2
O=C(NC(NC(=S)Nc1c(Cl)cccc1Cl)C(Cl)(Cl)Cl)c1cccc([N+](=O)[O-])c1 (centres undefined) | -1.7% | 35.5µM* | -12.0% | -37.5
COc1ccc(C2C=C(c3ccccc3)Nc3nc(NC(=O)c4ccc(C)cc4)nn32)cc1 (centres undefined) | -0.5% | nt | nt | -3.9
Cc1ccc(Cl)cc1N(C)C(=O)c1cnc(N2CCOCC2)c2ccccc12 | -0.2% | nt | nt | -9.0
Cc1ccc2nc(N/C(=N/S(=O)(=O)c3ccc(F)cc3)c3ccccc3)sc2c1 | -1.0% | 25.1µM* | 2.8% | 9.2
Cc1ccc(C)c(-c2nc(Cn3c(=O)cc(-c4ccccc4)c4c(C)nn(C)c43)c(C)o2)c1 | 3.0% | nt | nt | 2.8
C[C@@H](O)[C@H]1C(=O)N2C(C(=O)O)=C(SCCN=CN)C[C@H]12 | nt | nt | nt | 11.5
CCc1ccc2oc(-c3ccc(OC)cc3)cc(=Nc3cccc(C(=O)O)c3)c2c1 | 1.2% | nt | 15.7%[15.4 µM] | -32.7
C=CCSc1nnc(NC(=O)c2cccc(S(=O)(=O)N(C)c3ccccc3)c2)s1 | -1.9% | 39.8µM* | -0.7% | -28.2
CCc1nc(N2CCN(S(C)(=O)=O)CC2)c2c3c(sc2n1)CCCC3 | 0.2% | ? | 0.1% | -5.3
SMILES | RXFP1 ag | gsp antagonist | gsp ag | RXFP1 antag
Cc1nc(N2CCOCC2)c2c(C(=O)N3CCN(c4cccc(C)c4C)CC3)c(C)oc2n1 | 0.9% | nt | nt | -5.2
O=C(O)CCCCn1c(SCc2cc(=O)n3cc(Cl)ccc3n2)nc2ccsc2c1=O | ? | 14.3% | ? | -4.5
CN(C)Cc1c(C(=O)N/N=C/c2cccc(OCc3ccccc3)c2)nnn1-c1nonc1N | 1.5% | 50.1µM* | -43.1% | -14.6
Cc1ccc(CN(Cc2ccco2)C(=O)c2cccc(C)c2)cc1 | -1.4% | nt | nt | -7.4
Cn1sc(NC(=O)c2cccc(Cl)c2)nc1=O | 1.3% | 28.2µM* | 15.4% | -25.4
C#C[C@]1(OC(C)=O)CC[C@H]2[C@@H]3CCC4=C/C(=N/O)CC[C@@H]4[C@H]3CC[C@@]21CC | nt | nt | nt | -32.2
Cc1ccccc1N/N=C/c1sc(=O)n(Cc2cccc(C(=O)O)c2)c1Cl | -2.4% | ? | ? | -72.7*
CCOc1ccc(C(=O)N2CCCCC2CCN2CCOCC2)cc1 (centres undefined) | 0.1% | nt | nt | 5.8
c1ccc2c(c1)[nH]c1c(N3CCCC3)ncnc12 | -0.5% | ? | ? | -11.3
O=C(Nc1ccc(Cl)c(Cl)c1)c1ccccc1 | 0.1% | 11.2µM* | nt | nt
COc1ccc(/C=N/NC(=O)C(=O)N2CCCC2)cc1 | 0.6% | -10.9% | 13.1%[15.4 µM] | -10.6
Cc1ccc(C(CNC(=O)Nc2ccc(Cl)cc2)N2CCN(C)CC2)cc1 (centres undefined) | -2.7% | 5.9% | ? | -84.1*
O=C(COc1ccccc1)NNc1c2ccccc2nc2ccccc12 | -0.3% | 39.8µM* | -50.6% | -24.5
Cc1nc(Nc2ccc(Cl)cc2Cl)sc1C(=O)Nc1ccccc1 | -0.3% | ? | -5.5%[15.4 µM] | -12.8
Cc1nn(C)c(C)c1N1C(=O)c2cccc3c(Br)ccc(c23)C1=O | 21.5% | 1.7% | 12.6µM* | 5.4
Cc1ccc2oc(-c3cccc(N)c3)nc2c1 | 8.1% | nt | -2.3%[15.4 µM] | -7.2
COCCCN(Cc1ccco1)C(=O)c1cc2c(s1)-c1ccccc1OC2 | 6.0% | nt | nt | nt
CCOc1ccccc1CN1CCc2nc(N3CCN(c4ccccc4F)CC3)ncc2C1 | 5.9% | nt | nt | -60.0*
O=C(Nc1ccccc1)c1cnc(N2CCCCC2)c2ccccc12 | 6.0% | nt | nt | -68.3*
CNC(=S)N(Cc1ccco1)Cc1cc2cc(OC)ccc2[nH]c1=O | -2.3% | nt | 9.0%[15.4 µM] | 2.6
CC1Cc2cc(/C(O)=C3/C(=O)C(=O)N(CCN4CCOCC4)C3c3cccc(Cl)c3)ccc2O1 (centres undefined) | 22.4% | -0.7% | ? | 18.6
Cc1nc2ccc(NC(=O)c3cnc(Cl)c(Cl)c3)cc2s1 | 10.8% | 8.91µM* | 14.8%[15.4 µM] | -11.2
O=C(c1ccc(N2CCCCC2)c([N+](=O)[O-])c1)N1CCN(c2ccccn2)CC1 | 0.3% | -9.7% | 8.9% | 0.1
COc1cc(C(=O)Nc2nc(-c3cc(C)ccc3C)c(C)s2)ccc1OCC(=O)Nc1ccc(F)cc1 | 31.6µM* | 5.0% | ? | 3.1
CCc1cc2c(=O)n(-c3ccccc3)c(SCC(N)=O)nc2s1 | 0.3% | 7.08µM* | 6.5% | -11.1
COc1cc(/C=C2/C(=N)N3OC(C)=CC3=NC2=O)ccc1OC(=O)c1ccco1 | 2.4% | -4.3% | 6.1%[15.4 µM] | -74.7*
O=C(O)CNS(=O)(=O)c1ccc2c(c1)C(=O)c1cc(S(=O)(=O)NCC(=O)O)ccc1-2 | 28.0% | 3.2% | 12.6µM* | 2.4
O=C(NCc1ccc(F)cc1)c1cnc(N2CCCCC2)c2ccccc12 | 6.5% | nt | nt | -61.8*
O=C(O)CN1C(=O)/C(=C2\C(=O)N(Cc3ccccc3Cl)c3ccccc32)SC1=S | 2.5% | 9.0% | -1.3%[15.4 µM] | 30.3
O=C(NCc1cccnc1)C1CCN(S(=O)(=O)c2cc(Cl)ccc2Cl)CC1 | 0.3% | 0.9% | 6.1% | -88.0*

Screening results (PubChem)
